Source: PubChem
Shown are actives, neighbours in structure and some others; about 3.7% of the full set was active somewhere.
A549 tox: A549 cytotoxicity, counter-screen for Nrf2 inhibitors; Potency, µM (top dose mostly 46 µM), without a hit: at the highest dose activity change, negative = cytotoxicity, most hits filed as inhibitors; A549 ARE-Fluc cells, CellTiter-Fluor viability, 18-24 h; hit rate 0.16% among 390,000; AID 504648; also: % is scaled to controls: 0 for no effect and ±100 for the full control effect
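A549 ARE-Fluc cells in 5% FBS OPTI-MEM, 5000 cells/well, rested 2 h then exposed to compounds in concentration-response for 18-24 h at 37 °C. Viability by CellTiter-Fluor fluorescence (Ex 405/Em 525) after 30 min; luciferase luminescence (BugLite, 15 min, RT) read afterwards.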
ELG1 DNA repair: blocks ELG1-dependent DNA repair in HEK293T cells; HEK293T ELG1-luciferase reporter, luminescence, 16 h; DNA damage induced by 5-fluorouridine; Potency, µM (top dose mostly 46.1 µM), without a hit: at the highest dose activity change, negative = inhibition, actives largely listed as inhibitors; hit rate 2.3% among 330,000; also: % is scaled to controls: 0 for no effect and ±100 for the full control effect; nearly all actives have a fitted effect of over 55% in size
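5-Fluorouridine DNA damage + compound/DMSO, 2,000 cells/well, 16 h, 37 °C/5% CO2. ONE-Glo, 30 min RT, luminescence. Readout = decrease in reporter signal.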
Nrf2 inh: inhibitors of Nrf2 signaling; A549 ARE-Fluc reporter, luciferase luminescence, 18-24 h; AID 504444; Potency, µM (titrated, usually from 46 µM), without a hit: at the highest dose activity change, negative = inhibition, most hits filed as inhibitors; hit rate 2.1% among 360,000; also: % is scaled to controls: 0 for no effect and ±100 for the full control effect; nearly all actives have a fitted effect of over 60% in size
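Quantitative HTS in A549 cells stably bearing an antioxidant response element-firefly luciferase construct. Inhibition of Nrf2-driven transcription was scored by luminescence after 18-24 h of compound exposure at 37 °C.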
Nrf2 activator: Nrf2 pathway activation; AREc32 ARE-luciferase reporter (MCF7-derived line), luminescence, 24 h; AID 624171; hit rate 0.31% among 410,000; Potency, µM (doses to about 46.1 µM), for inactives: top-dose activation, hits mostly activators; also: % of control where 0% means no effect; nearly all actives have a fitted effect of over 65% in size
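Cells of the AREc32 ARE-luciferase line are plated in OPTI-MEM containing 5% FBS and left overnight at 37 deg C. Compounds are pinned in, incubation continues 24 hr, and firefly luciferase signal is then measured.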
Starred values were filed as active, the others as inactive; ? = inconclusive; · = no result shown; [ ] = another dose, or the depositor's remark. Calls follow the shape of the dose curve; as a rule, active = well fitted curve in the direction sought with a large enough effect; inconclusive = small, poorly fitted or top-dose-only effect, or another doubt; inactive = no such curve, though single readings can be large; an effect the other way counts as inactive or inconclusive. Potency is read from the fitted curve at half-maximal effect.

SMILES	A549 tox	ELG1 DNA repair	Nrf2 inh	Nrf2 activator
O=C(CN1CCC(c2nc3ccccc3s2)CC1)N1CCCCC1	9.3%	?	8.5%	3.7%
O=C(C[C@H]1C[C@H](C(=O)N2CCOCC2)[C@@]2(CCC3CCCC3)c3[nH]c4ccc(Cl)cc4c3CCN2C1=O)NCC12CC3CC(CC(C3)C1)C2	-15.8%	?	?	-0.5%
Cc1ccc(C)c(N2N=C(C(=O)Nc3ccccc3N3CCOCC3)CCC2=O)c1	-15.5%	14.6µM*	-9.2%	-0.4%
CCOC(=O)C1=C(C)N=C2c3ccccc3C(=O)C2C1c1ccc(Cl)cc1 (configuration not stated)	16.4µM*	20.6µM*	?	7.8%
CSc1ccc(NC(=O)N2CC=C(n3c(=O)[nH]c4ccccc43)CC2)cc1	-18.0%	23.1µM*	-15.6%	3.4%
COc1ccc(CNC(=O)Nc2ccc3c(c2)N(C)C(=O)CS3)cc1	1.9%	0.0%	-5.9%	4.5%
CCCOc1ccccc1C1CC(=O)Nc2cc3c(cc21)OCCO3 (configuration not stated)	?	?	20.6µM*	4.1%
CC(C)[C@H](NC(=O)c1ccccc1)C(=O)OCC(=O)Nc1sccc1C(N)=O	0.2%	?	4.1%	-0.2%
O=C(CC1CC2CCC1C2)N1CCN(S(=O)(=O)c2ccccc2C(F)(F)F)CC1 (configuration not stated)	0.5%	11.2µM*	?	-0.3%
COc1cc(/C=C/C(=O)C2C(=O)C=C(C)OC2=O)cc(OC)c1O (configuration not stated)	-1.8%	2.59µM*	1.3%	5.7%
O=C(NNC(=O)C12CC3CC(CC(C3)C1)C2)c1cccc([N+](=O)[O-])c1	-5.2%	8.5%	-8.8%	10µM*
COc1ccc(C2=Nn3c(nnc3-c3ccccc3Cl)SC2)cc1OC1CCCC1	-17.2%	?	16.4µM*	-1.0%
Cc1c(C(=O)N2CCC2(C)C(=O)O)oc2ccccc12 (configuration not stated)	·	·	·	0.4%[9.22 µM]
COc1ccc(NC(=S)NC(NC(=O)/C=C/c2ccccc2)C(Cl)(Cl)Cl)cc1 (configuration not stated)	5.7%	-5.1%	-12.5%	5.1%
Cc1cc2c(s1)c1cnn(Cc3c(F)c(F)c(C(F)(F)F)c(F)c3F)c(=O)c1n2C	2.0%	·	1.8%	·
COCCNC(=O)C(=O)N/N=C/c1cccs1	9.9%	-1.3%	8.6%	-1.1%
Clc1ccc(-c2cc3ncc4c(n3n2)-c2ccccc2OC4)cc1	-6.2%	·	?	5.4%
CCOC(=O)c1c(NC(=O)CSc2ncnc3ccccc23)sc(C)c1C	-0.6%	11.6µM*	1.3%	1.6%
COc1ccccc1N(CC(=O)NC1CC2CCC1C2)S(=O)(=O)c1ccc(C)cc1 (configuration not stated)	-18.4%	?	18.4µM*	0.7%
Cn1c(=O)c2sccc2n2c(CCCC(=O)NC3CCN(Cc4ccccc4)CC3)nnc12	2.1%	4.3%	4.2%	-0.4%
COc1ccccc1NC(=O)c1ccc(-c2nn(C)c(=O)c3ccccc23)cc1	0.7%	?	?	0.3%
COc1ccc(NS(=O)(=O)c2ccc(N3CCCC3=O)cc2)cn1	-9.3%	?	?	-0.6%
CCCCNC(=S)N(CCCN(C)C)Cc1cc2cc3c(cc2[nH]c1=O)OCO3	?	-23.6%	5.6%	-0.4%
COc1ccccc1N1CCN(C(=O)c2sc3nc(-c4ccccc4)cn3c2C)CC1	-16.8%	?	?	2.8%
Cc1sc2c(c1C)CN(C(C)(C)C)CN2C(=O)c1ccccc1	-0.9%	?	?	11.2µM*
SMILES	A549 tox	ELG1 DNA repair	Nrf2 inh	Nrf2 activator
CC(=O)OCC(=O)[C@@]1(O)CC[C@H]2[C@@H]3CCC4=CC(=O)CC[C@]4(C)[C@H]3C(=O)C[C@@]21C	-0.7%	1.2%	-6.0%	0.3%
COC(=O)/C(=C\c1ccc2c(c1)c1ccccc1n2C)NC(=O)c1ccccc1	-1.4%	20.6µM*	-0.7%	3.6%
Cc1cccc(C(=O)N(CCc2ccccc2)Cc2ccccc2)c1[N+](=O)[O-]	?	-12.1%	20.6µM*	0.1%
COc1ccc(-c2csc3ncnc(N4CCN(c5ccccc5O)CC4)c23)cc1	-19.7%	?	?	3.6%
COc1ccc(N=Cc2c(OC)ccc3ccccc23)cc1	-1.5%	·	0.9%	3.1%
N/C(=N\OC(=O)c1ccc2ccccc2c1)c1ccccn1	2.3%	?	?	0.3%
NC1=C(Cl)C(=O)c2ccccc2C1=O	?	·	16.4µM*	-3.2%
COc1cc2c(O)c3c(c(-c4ccc5c(c4)OCO5)c2cc1OC)C(=O)OC3	18.4µM*	?	?	5.5%
CC1=Nc2ccccc2N=C(NC(=O)CSC(=S)N2CCCCC2)C1c1ccccc1 (configuration not stated)	7.2%	20.6µM*	?	3.7%
COc1ccccc1OCc1cc(C(=O)NCc2ccc(N3CCCC3=O)cc2)no1	-8.3%	-4.5%	?	-0.2%
CC(C)Oc1ccccc1C1CC(=O)Nc2cc3c(cc21)OCO3 (configuration not stated)	?	-0.7%	7.31µM*	-0.6%
COc1ccc(NC(=O)c2ccc([N+](=O)[O-])s2)c([N+](=O)[O-])c1	-19.2%	-5.1%	2.9%	10µM*
COc1ccccc1-c1noc(-c2ccc(N3CCC(C)CC3)c([N+](=O)[O-])c2)n1	-3.9%	·	?	0.2%
CN(C)C(=O)c1cc(C(=O)c2ccc(F)cc2F)c[nH]1	4.0%	?	?	1.7%
CN(C)c1cccc(S(=O)(=O)N2CCCN(S(=O)(=O)c3ccc4c(c3)OCCO4)CC2)c1	0.6%	·	-11.8%	·
c1ccc(OCCn2c(COc3ccccc3)nc3ccccc32)cc1	0.5%	·	3.6%[9.27 µM]	4.0%
CCCCCCc1cc2cc(-c3nnc(-c4ccccc4OC)o3)c(=O)oc2cc1O	-8.4%	7.31µM*	?	5.3%
O=C(CSc1ccc(F)cc1)N1CCC(c2nc3ccccc3s2)CC1	-10.4%	?	18.4µM*	4.1%
CCC(=O)N1CCc2cc(Br)cc(S(=O)(=O)N3CCC(C(=O)Nc4ccc(OC)cc4)CC3)c21	3.7%	·	·	3.6%
Cc1ccccc1OCCCCn1c(CO)nc2ccccc21	0.9%	?	23.1µM*	0.2%
O=S(=O)(c1ccc(Cl)nc1)N1CCC(Cc2ccccc2)CC1	4.8%	?	21.3%	0.2%
C=CCn1c(Cc2ccccc2)nc2c(cnn2-c2ccccc2)c1=O	1.5%	20.6µM*	?	5.1%
COc1ccc(NC(=O)c2cccnc2Cl)c(S(=O)(=O)N2CCOCC2)c1	·	0.4%	-11.3%	-0.9%
Cc1ccc(-c2cc3ncc(C#N)c(N)n3n2)cc1	-0.1%	?	?	7.6%
CC(=O)N1CCc2cc(S(=O)(=O)Nc3ccc(C)c(C)c3)ccc21	-4.9%	·	14.6µM*	·
O=C(Nc1ccc(C(=O)N2CCCc3ccccc32)cc1)c1cccs1	?	-12.5%	20.6µM*	0.2%
CCCSc1nnc(NC(=O)c2cc(=O)c3ccccc3o2)s1	0.6%	·	2.8%	-1.5%
CCOC(=O)c1cc2c(=O)n3ccccc3nc2n(CC2CCCO2)c1=NC(=O)c1ccccc1C (configuration not stated)	7.6%	·	-2.9%[9.27 µM]	0.3%
